What all share (settings): mRNA level, 48 h; actives raise or lower the signal
Read-out in test [1]: Glutathione S-Transferase (GSTA2), GSTA2 (gene 2939)
The experiment in a line: LTEA_HepaRG_GSTA2: Life Technologies and Expression Analysis (LTEA) Assay for Glutathione S-Transferase (GSTA2) using HepaRG (AID 2283497). The gist of the method: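 qRT-PCR readout of GSTA2 transcript, normalized to three housekeeping genes, fitted bidirectionally against 0.5% DMSO baseline. Differentiated HepaRG cells received compound for 48 h at 8 concentrations (top 100 uM, half-log steps).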

Read-out in test [2]: Glutamate-cysteine ligase catalytic (GCLC), GCLC (gene 2729)
The experiment in a line: LTEA_HepaRG_GCLC: Life Technologies and Expression Analysis (LTEA) Assay for Glutamate-cysteine ligase catalytic (GCLC) using HepaRG (AID 2283498). The gist of the method:
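HepaRG, 48 h exposure, 8-pt half-log series from 100 uM, 0.5% DMSO vehicle; TaqMan qRT-PCR for GCLC mRNA, housekeeping-normalized; bidirectional curve fit vs DMSO baseline.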

Read-out in test [3]: growth arrest and DNA damage 45 (GADD45G), GADD45G (gene 10912)
The experiment in a line: LTEA_HepaRG_GADD45G: Life Technologies and Expression Analysis (LTEA) Assay for growth arrest and DNA damage 45 (GADD45G) using HepaRG (AID 2283499). The gist of the method:
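Gain or loss of GADD45G mRNA, quantified by TaqMan qRT-PCR against three housekeeping genes, is fitted in both directions relative to 0.5% DMSO. Human HepaRG cultures receive test chemical for 48 h at up to 100 uM.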

Read-out in test [4]: Glutathione S-transferase M3 (GSTM3), GSTM3 (gene 2947)
The test can be described thus: LTEA_HepaRG_GSTM3: Life Technologies and Expression Analysis (LTEA) Assay for Glutathione S-transferase M3 (GSTM3) using HepaRG (AID 2283501). The gist of the method:
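HepaRG, plated 48 h, then serum-free induction medium; test chemical 48 h, duplicate; 100 uM top, half-log x8, 0.5% DMSO. Read-out: GSTM3 mRNA (TaqMan qRT-PCR, Fluidigm array). Bidirectional fit vs DMSO.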

Read-out in test [5]: Heat shock 70 kDa protein 1 (HSPA1A), gene 3303
The test can be described thus: LTEA_HepaRG_HSPA1A: Life Technologies and Expression Analysis (LTEA) Assay for Heat shock 70 kDa protein 1 (HSPA1A) using HepaRG (AID 2283502). A digest of the protocol: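 HepaRG, 48 h exposure, 8-pt half-log CRC from 100 uM in 0.5% DMSO, duplicates. Readout: TaqMan qRT-PCR of HSPA1A mRNA, housekeeping-normalized (ACTB/GAPDH/POLR2A). Bidirectional fit vs 0.5% DMSO baseline.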

Read-out in test [6]: Hypoxia-inducible factor 1-alpha (Homo sapiens) (UniProt Q16665)
The test can be described thus: LTEA_HepaRG_HIF1A: Life Technologies and Expression Analysis (LTEA) Assay for Hypoxia-inducible factor 1 (HIF1A) Trancription factor using HepaRG (AID 2283503). The gist of the method: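 Gain- or loss-of-signal HIF1A mRNA changes are fitted against a DMSO baseline. HepaRG cultures receive eight concentrations, highest 100 uM, for 48 h in serum-free induction medium with 0.5% DMSO.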

Read-out in test [7]: 3-Hydroxy-3-Methylglutaryl-CoA Synthase 2 (HMGCS2), HMGCS2 (gene 3158)
The test can be described thus: LTEA_HepaRG_HMGCS2: Life Technologies and Expression Analysis (LTEA) Assay for 3-Hydroxy-3-Methylglutaryl-CoA Synthase 2 (HMGCS2) using HepaRG (AID 2283504). The gist of the method: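 HepaRG, plated 48 h then switched to serum-free induction media; cmpd 8-pt, max 100 uM, 1/2-log, 0.5% DMSO, n=2, 48 h. HMGCS2 mRNA by Fluidigm TaqMan qRT-PCR, ACTB/GAPDH/POLR2A norm; bidirectional fit vs DMSO.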

Read-out in the next test: HGF (gene 3082)
The test can be described thus: LTEA_HepaRG_HGF: Life Technologies and Expression Analysis (LTEA) Assay for Hepatocyte Growth Facto (HGF) using HepaRG (AID 2283505). The gist of the method: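 Read-out is HGF transcript level by qRT-PCR, normalized to three housekeeping genes, fitted bidirectionally against 0.5% DMSO vehicle. Human HepaRG cells received test chemicals for 48 h at up to 100 uM.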

Read-out in test [8]: Insulin Like Growth Factor 1 (IGF1), IGF1 (gene 3479)
The test can be described thus: LTEA_HepaRG_IGF1: Life Technologies and Expression Analysis (LTEA) Assay for Insulin Like Growth Factor 1 (IGF1) using HepaRG (AID 2283506). A digest of the protocol: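 qRT-PCR readout of IGF1 mRNA, normalized to three housekeeping genes, after 48 h chemical exposure of HepaRG cells. Concentrations: 8-point half-log series, top 100 uM, 0.5% DMSO vehicle. Gain or loss fitted against DMSO baseline.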

Read-out in test [9]: Intercellular Adhesion Molecule 1 (ICAM1), ICAM1 (gene 3383)
The test can be described thus: LTEA_HepaRG_ICAM1: Life Technologies and Expression Analysis (LTEA) Assay for Intercellular Adhesion Molecule 1 (ICAM1) using HepaRG (AID 2283507). The gist of the method: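 Readout is qRT-PCR mRNA level, normalized to three housekeeping genes and fitted bidirectionally against 0.5% DMSO vehicle. Human HepaRG cultures received compound for 48 h, top concentration 100 uM with half-log dilutions.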

Read-out in test [10]: Insulin-like growth factor-binding protein 1 (IGFBP1), IGFBP1 (gene 3484)
The test can be described thus: LTEA_HepaRG_IGFBP1: Life Technologies and Expression Analysis (LTEA) Assay for Insulin-like growth factor-binding protein 1 (IGFBP1) using HepaRG (AID 2283508). A digest of the protocol: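 Thawed HepaRG cells are plated for 48 h, switched to serum-free induction medium, then dosed in duplicate for another 48 h (100 uM top, half-log steps). Lysates in RLT go to qRT-PCR, and gain or loss of signal is fitted relative to vehicle.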

Read-out in test [11]: Interleukin 6 (IL6), IL6 (gene 3569)
The experiment in a line: LTEA_HepaRG_IL6: Life Technologies and Expression Analysis (LTEA) Assay for Interleukin 6 (IL6) using HepaRG (AID 2283509). The gist of the method:
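qRT-PCR read-out of IL6 transcript, normalized to three housekeeping genes, after 48 h chemical exposure of HepaRG cells; 8-point half-log series, top 100 uM, 0.5% DMSO vehicle. Bidirectional curve fitting against DMSO baseline.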

Read-out in test [12]: Interleukin 6 Receptor (IL6R), IL6R (gene 3570)
The test can be described thus: LTEA_HepaRG_IL6R: Life Technologies and Expression Analysis (LTEA) Assay for Interleukin 6 Receptor (IL6R) using HepaRG (AID 2283510).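 As to AC50: differentiated human HepaRG liver cells in serum-free induction medium.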 A digest of the protocol: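 HepaRG, 48 h exposure, 8-pt half-log series, top 100 uM, 0.5% DMSO vehicle, duplicates. Read-out: TaqMan qRT-PCR of IL6R transcript, housekeeping-gene normalized. Gain or loss fitted relative to DMSO baseline.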

Read-out in test [13]: Potassium channel subfamily K member 1 (KCNK1), KCNK1 (gene 3775)
The test can be described thus: LTEA_HepaRG_KCNK1: Life Technologies and Expression Analysis (LTEA) Assay for Potassium channel subfamily K member 1 (KCNK1) using HepaRG (AID 2283511). A digest of the protocol: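 HepaRG, 48 h exposure, 8-pt half-log series top 100 uM, 0.5% DMSO vehicle, duplicates. Readout: KCNK1 transcript by qRT-PCR (Fluidigm array), housekeeping-normalized; bidirectional curve fit relative to DMSO baseline.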

Read-out in test [14]: Keratin 19 (KRT19), KRT19 (gene 3880)
The experiment in a line: LTEA_HepaRG_KRT19: Life Technologies and Expression Analysis (LTEA) Assay for Keratin 19 (KRT19) using HepaRG (AID 2283512). A digest of the protocol: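 KRT19 transcript levels, measured by Fluidigm qRT-PCR against three housekeeping genes, are fitted for gain or loss of signal relative to DMSO. Human HepaRG cells receive test chemicals (top 100 uM, half-log steps, 0.5% DMSO) for 48 hours.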

Read-out in test [15]: JUN Transcription Factor, JUN (gene 3725)
The experiment in a line: LTEA_HepaRG_JUN: Life Technologies and Expression Analysis (LTEA) Assay for JUN Transcription Factor using HepaRG (AID 2283513). The gist of the method: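 HepaRG, 48 h exposure, 8-pt half-log series top 100 uM, 0.5% DMSO, duplicate. JUN mRNA by qRT-PCR (Fluidigm), housekeeping-normalized (ACTB/GAPDH/POLR2A); bidirectional curve fit vs DMSO baseline.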

Read-out in test [16]: Lipase C (LIPC), LIPC (gene 3990)
The test can be described thus: LTEA_HepaRG_LIPC: Life Technologies and Expression Analysis (LTEA) Assay for Lipase C (LIPC) using HepaRG (AID 2283514). A digest of the protocol: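 HepaRG, 48 h exposure, 8-pt half-log series from 100 uM in 0.5% DMSO, duplicates. Readout: LIPC mRNA by Fluidigm qRT-PCR, housekeeping-normalized (ACTB/GAPDH/POLR2A). Gain or loss fitted bidirectionally against DMSO baseline.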

Read-out in test [17]: Lipoprotein lipase (LPL), LPL (gene 4023)
The experiment in a line: LTEA_HepaRG_LPL: Life Technologies and Expression Analysis (LTEA) Assay for Lipoprotein lipase (LPL) using HepaRG (AID 2283515). A digest of the protocol: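 HepaRG, 48 h exposure, 8-pt half-log dilutions from 100 uM, 0.5% DMSO vehicle, duplicates; qRT-PCR (Fluidigm array) of LPL mRNA vs housekeeping genes; bidirectional curve fit relative to DMSO baseline.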

Read-out in test [18]: MicroRNA 122 (MIR122), gene 406906
The experiment in a line: LTEA_HepaRG_MIR122: Life Technologies and Expression Analysis (LTEA) Assay for MicroRNA 122 (MIR122) using HepaRG (AID 2283516). Also: the transcript read is the microRNA miR-122. A digest of the protocol:
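qRT-PCR read-out (TaqMan, Fluidigm array), normalized to three housekeeping genes; HepaRG cells dosed 48 h at 8 concentrations up to 100 uM in 0.5% DMSO, duplicate; gain or loss fitted against DMSO baseline.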

Read-out in test [19]: Glutamate-cysteine ligase regulatory (GCLM), GCLM (gene 2730)
The test can be described thus: LTEA_HepaRG_GCLM: Life Technologies and Expression Analysis (LTEA) Assay for Glutamate-cysteine ligase regulatory (GCLM) using HepaRG (AID 2283500). A digest of the protocol:
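HepaRG, 48 h dosing, 100 uM top, half-log x8, 0.5% DMSO vehicle. Readout: GCLM mRNA by TaqMan qRT-PCR, housekeeping-normalized (ACTB/GAPDH/POLR2A). Curves fit bidirectionally vs DMSO baseline.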

Molecules are shown by their SMILES. Activity calls are given as the source filed them. The calls were made as follows: active = hit-call score of the fitted dose curve at least 0.9, where 1 is the maximum; inactive = score below 0.9.

Hypoxia-inducible factor 1-alpha (Homo sapiens), sequence (Q16665 whole entry, looked up): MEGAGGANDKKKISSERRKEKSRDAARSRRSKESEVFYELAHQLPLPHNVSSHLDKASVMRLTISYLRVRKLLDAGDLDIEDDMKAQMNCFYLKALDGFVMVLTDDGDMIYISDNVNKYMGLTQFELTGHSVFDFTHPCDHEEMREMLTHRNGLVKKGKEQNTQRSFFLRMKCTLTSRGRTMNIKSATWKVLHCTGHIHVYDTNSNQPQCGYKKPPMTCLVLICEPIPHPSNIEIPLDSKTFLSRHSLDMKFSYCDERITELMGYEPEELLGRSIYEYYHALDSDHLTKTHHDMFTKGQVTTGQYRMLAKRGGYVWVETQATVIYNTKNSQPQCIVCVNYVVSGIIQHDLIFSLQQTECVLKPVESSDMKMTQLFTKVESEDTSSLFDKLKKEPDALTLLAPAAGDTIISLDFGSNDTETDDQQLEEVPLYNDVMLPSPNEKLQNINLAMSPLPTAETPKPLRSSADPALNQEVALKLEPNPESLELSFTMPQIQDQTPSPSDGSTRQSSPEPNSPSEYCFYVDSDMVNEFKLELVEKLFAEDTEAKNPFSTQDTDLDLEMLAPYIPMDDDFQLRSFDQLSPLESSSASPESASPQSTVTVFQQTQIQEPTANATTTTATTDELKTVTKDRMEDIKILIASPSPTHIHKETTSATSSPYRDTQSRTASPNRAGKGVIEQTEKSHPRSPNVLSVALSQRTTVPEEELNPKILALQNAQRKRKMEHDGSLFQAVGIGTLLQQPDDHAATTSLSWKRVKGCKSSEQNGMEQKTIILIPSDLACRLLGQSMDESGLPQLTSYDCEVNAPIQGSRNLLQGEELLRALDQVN

What is called AC50 is the midpoint of the concentration-response curve, whichever way the signal moves. `CS(=O)(=O)c1ccc([C@@H](C[C@H]2CCC(=O)C2)C(=O)Nc2cnccn2)cc1Cl`: the outcome in test [1], in test [3], in [6], in test [7], in test [11] and in test [14] was inactive. Besides, the AC50 in test [2] was 1.01 µM (active); in test [4] it was 17.6 µM (active); in [5], 13.4 µM (active); with HGF (gene 3082), 1.71 µM (active); in test [8], 1.24 µM (active); in test [9], 1.48 µM (active). The AC50 in test [10] is 2.29 µM (active); in [12], 16.8 µM (active); in test [13], 1.4 µM (active); in test [15], 1.43 µM (active); in test [16], 1.08 µM (active); in test [17], 0.934 µM (active). The AC50 in test [18] was 1.41 µM (active).
For the compound `Oc1ccc(O)cc1`, the outcome in test [1], in test [2], in [3], in test [19], in test [5] and in test [7] was inactive. Further, the compound was called inactive (in the test with HGF (gene 3082); in [8]; in [9]; in test [10]; in test [11]; in [12]). For the same compound, the call in test [13], in [14], in [15], in test [16], in [17] and in test [18] was inactive.
As to `COC(=O)CCC(=O)OC`, the call in [1], in test [2], in test [3], in test [19], in [5] and in test [6] was inactive. The compound was called inactive (in test [7]; with HGF (gene 3082); in test [8]; in [9]; in test [10]; in test [11]). Besides, the result in [12], in test [13], in test [14], in [15], in test [16] and in [17] was inactive. Moreover, the compound was called inactive in test [18].
With `Nc1nc(=S)c2[nH]cnc2[nH]1`, the AC50 is 7.68 µM (active) in test [1]; 15.3 µM (active) in test [2]; 7.48 µM (active) in [7]; 20.5 µM (active) in [8]; 14.8 µM (active) in test [11]; 8.69 µM (active) in test [12]. For the same compound, the AC50 in [15] was 7.57 µM (active); in [16] it was 5.83 µM (active); in test [17], 19.1 µM (active); in test [18] it was 11.9 µM (active). The compound was called inactive (in test [3]; in test [19]; in test [6]; in the test with HGF (gene 3082); in test [9]; in test [10]). Further, in test [14], the compound was called inactive.

(Values after PubChem BioAssay (EPA / NIEHS).)
